Reference: PubChem BioAssay (EPA / NIEHS)
“And” between values parts separate entries of the source, which are not always exact repeats. Equal values may be shown once. Some structures have more than one record in an assay (separate samples or runs), and their calls can disagree. The source made the active and inactive calls. Rule for the calls: active = hit-call score of the fitted dose curve at least 0.9, where 1 is the maximum; inactive = score below 0.9.

Columns and labels:
[1] = read-out: Plasminogen activator inhibitor-1 (PAI1), SERPINE1 (gene 5054); test: BSK_MyoF_PAI1: BioMAP Diversity Plus: MyoF Assay for Plasminogen activator inhibitor-1 (PAI1) Biomarker Activity (AID 2284256); settings: primary human lung fibroblasts;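 for outcome: PAI-1 protein level measured by ELISA in fibroblast cultures; PAI-1 read 24 h after compound addition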
How it was run: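 MyoF lung fibroblasts, human primary; compound 24 h; PAI-1 ELISA; positive-direction fit vs DMSO baseline; parallel SRB total-protein staining for cytotoxicity.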

[2] = read-out: Collagen I, COL1A1 (gene 1277); test: BSK_hDFCGF_CollagenI: BioMAP Diversity Plus: hDFCGF Assay for Collagen I Biomarker Activity (AID 2284250); settings: primary human foreskin fibroblasts
Description: BSK_hDFCGF is a cell-based, multiplexed-readout assay that uses foreskin fibroblast, a human skin primary cell, with measurements taken at 24 hours after chemical dosing in a 96-well plate.BSK_hDFCGF_CollagenI is an assay component measured in the BSK_hDFCGF assay. It measures Collagen I antibody related to regulation of gene protein expression using ELISA technology.Data from the assay component BSK_hDFCGF_CollagenI was analyzed at the endpoint, BSK_hDFCGF_CollagenI, in the positive analysis fitting direction relative to DMSO as the negative control and baseline of activity. Using a type of binding reporter, gain or loss-of-signal activity can be used to understand protein changes. To generalize the intended target to other relatable targets, this assay endpoint is annotated to the 'cell adhesion molecules' intended target family, where the subfamily is 'collagen'.
The levels of cell surface (or secreted, indicated by the prefix "s") biomarker endpoints were measured by ELISA. Overt cytotoxicity to cells in confluent adherent cultures (all systems other than the BT system) was assessed by measuring total protein levels using sulforhodamine B (SRB) staining in parallel cultures at the time of biomarker measurements, indicated as SRB endpoints. For proliferation assays for adherent cell types, individual cell types are cultured at sub-confluence and relative cell numbers quantified by SRB staining at time points optimized for each system (48 h: 3C and CASM3C systems; 72 h: BT and HDF3CGF systems; 96 h: SAg system). SRB was performed by staining cells with 0.1% SRB after fixation with 10% TCA and reading wells at 560 nm.Viability and proliferation of PBMC (T cells) was quantified by Alamar Blue reduction for the SAg and BT systems. For PBMC viability (referred to as PBMC Cytotoxicity within the assay endpoint names), cells were plated (75,000/well in a 96-well plate) and then chemical samples added for 1 h before addition of activators, SEB and TSST-1 (20 ng/mL final concentration each). Cells were incubated for 90 h. Then, Alamar Blue (20 uL/well) (Invitrogen, Cat DAL1100) was added for 6 h, and the plates were read with a fluorescence microplate reader at 546/580 nm (excitation/emission). For PBMC proliferation, cells were plated and activated as above but incubated for only 16 h prior to addition of Alamar Blue. Plates were read after 6 h.

[3] = read-out: Interferon-inducible T-cell alpha chemoattractant (ITAC), CXCL11 (gene 6373); test: BSK_hDFCGF_ITAC: BioMAP Diversity Plus: hDFCGF Assay for Interferon-inducible T-cell alpha chemoattractant (ITAC) Biomarker Activity (AID 2284251); settings: primary human foreskin fibroblasts
How it was run: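 Chemical dosing of primary human foreskin fibroblast cultures preceded ELISA measurement of I-TAC at 24 h. Response was analysed in the positive direction using DMSO as baseline, while parallel SRB staining measured cytotoxicity.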

[4] = read-out: Plasminogen activator inhibitor-1 (PAI1), SERPINE1 (gene 5054); test: BSK_KF3CT_PAI1: BioMAP Diversity Plus: KF3CT Assay for Plasminogen activator inhibitor-1 (PAI1) Biomarker Activity (AID 2284252); settings: primary human keratinocytes with fibroblasts
How it was run: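 Cells (human keratinocytes co-cultured with foreskin fibroblasts) are exposed to test chemical for 24 h. PAI-1 is then measured by ELISA and analysed for signal gain against DMSO.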

[5] = read-out: Monocyte Chemoattractant Protein-1 (MCP1), CCL2 (gene 6347); test: BSK_IMphg_MCP1: BioMAP Diversity Plus: IMphg Assay for Monocyte Chemoattractant Protein-1 (MCP1) Biomarker Activity (AID 2284253); settings: primary human endothelial cells with macrophages
How it was run: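 ELISA readout of MCP-1 at 24 hours in IMphg co-cultures of venular endothelial cells and macrophages, normalised to DMSO; parallel cultures stained with sulforhodamine B for overt cytotoxicity.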

[6] = read-out: Interleukin-8 (IL8), CXCL8 (gene 3576); test: BSK_KF3CT_IL8: BioMAP Diversity Plus: KF3CT Assay for Interleukin-8 (IL8) Biomarker Activity (AID 2284254); settings: primary human keratinocytes with fibroblasts
How it was run: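 IL-8 read-out: ELISA, 24 h post-dose, human skin primary co-culture (keratinocytes + foreskin fibroblasts). DMSO = baseline; positive-direction fit.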

CD69, CD69 (gene 969) = test: BSK_IMphg_CD69: BioMAP Diversity Plus: IMphg Assay for CD69 Biomarker Activity (AID 2284257); settings: primary human endothelial cells with macrophages
How it was run: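 Readout is ELISA for CD69 in primary human venular endothelial cell/macrophage co-culture, taken at 24 h post-dosing. SRB staining of parallel cultures gauged overt cytotoxicity; signal increase versus DMSO defined activity.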

[7] = read-out: Eotaxin 3, CCL26 (gene 10344); test: BSK_BF4T_Eotaxin3: BioMAP Diversity Plus: BF4T Assay for Eotaxin 3 Biomarker Activity (AID 2284258); settings: primary human bronchial epithelial cells with fibroblasts
How it was run: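 ELISA measurement of Eotaxin-3 after 24 h chemical exposure in a bronchial epithelial/dermal fibroblast co-culture, with DMSO as baseline. Parallel SRB staining (0.1% SRB after 10% TCA fixation, 560 nm) flagged overt cytotoxicity.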

[8] = read-out: Monocyte Chemoattractant Protein-1 (MCP1), CCL2 (gene 6347); test: BSK_BF4T_MCP1: BioMAP Diversity Plus: BF4T Assay for Monocyte Chemoattractant Protein-1 (MCP1) Biomarker Activity (AID 2284259); settings: primary human bronchial epithelial cells with fibroblasts
How it was run: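 MCP-1 ELISA readout taken 24 h after dosing in the BF4T system (bronchial epithelial cells plus dermal fibroblasts). Parallel SRB total-protein staining flagged cytotoxicity; DMSO served as baseline, positive fitting direction.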

[9] = read-out: Macrophage Inflammatory Protein-1 Alpha (MIP1a), CCL3 (gene 6348); test: BSK_IMphg_MIP1a: BioMAP Diversity Plus: IMphg Assay for Macrophage Inflammatory Protein-1 Alpha (MIP1a) Biomarker Activity (AID 2284255); settings: primary human endothelial cells with macrophages
How it was run: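 MIP-1a protein levels were quantified by ELISA after 24 h treatment of human endothelial cell–macrophage co-cultures, compared with DMSO. Parallel cultures were fixed with TCA and stained with 0.1% SRB to gauge overt cytotoxicity.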

CCCCCCCCCCCCCC[N+](C)(C)C
AC50 [1]: 3.69 µM (active)

FC(F)(I)C(F)(F)C(F)(F)C(F)(F)C(F)(F)C(F)(F)I
AC50 [2]: 14 µM (active) and 10.1 µM (active)
outcome [2]: inactive
AC50 [3]: 5.16 µM (active) [middle of 5 runs]
AC50 [4]: 6.91 µM (active) [middle of 5 runs]
AC50 [5]: 39.8 µM (active) [middle of 5 runs]
AC50 [6]: 6.35 µM (active) [middle of 5 runs]
AC50 [1]: 6 µM (active) [middle of 5 runs]
AC50 (CD69, CD69 (gene 969)): 37.9 µM (active) [middle of 5 runs]
AC50 [7]: 8.19 µM (active) [middle of 5 runs]
AC50 [8]: 8.32 µM (active) [middle of 5 runs]

C[C@@H]1C[C@H]2[C@@H]3CCC4=CC(=O)C=C[C@]4(C)[C@@]3(F)[C@@H](O)C[C@]2(C)[C@@]1(O)C(=O)COP(=O)(O)O
outcome [2]: inactive
AC50 [3]: 1.1 µM (active)
outcome [3]: inactive
outcome [4]: inactive
AC50 [5]: 1.04 µM (active) and 1.15 µM (active)
outcome [6]: inactive
AC50 [9]: 946 nM (active) and 574 nM (active)
outcome [1]: inactive
outcome (CD69, CD69 (gene 969)): inactive
AC50 [7]: 951 nM (active)
outcome [7]: inactive
outcome [8]: inactive

NCC(F)(F)C(F)(F)C(F)(F)C(F)(F)C(F)(F)C(F)(F)C(F)(F)F
outcome [2]: inactive
AC50 [3]: 12.1 µM (active)
outcome [3]: inactive
outcome [4]: inactive
outcome [5]: inactive
AC50 [6]: 13.5 µM (active)
outcome [6]: inactive
outcome [9]: inactive
outcome [1]: inactive
outcome (CD69, CD69 (gene 969)): inactive
outcome [7]: inactive
AC50 [8]: 220 nM (active)
outcome [8]: inactive

OCCC(F)(F)C(F)(F)C(F)(F)C(F)(F)C(F)(F)C(F)(F)F
AC50 [2]: 30 µM (active) and 46.9 µM (active)
AC50 [3]: 55 µM (active) and 57.4 µM (active)
outcome [4]: inactive
outcome [5]: inactive
outcome [6]: inactive
AC50 [9]: 42.4 µM (active)
outcome [9]: inactive
outcome [1]: inactive
outcome (CD69, CD69 (gene 969)): inactive
outcome [7]: inactive
outcome [8]: inactive

C=C(C)C(=O)OCCC(F)(F)C(F)(F)C(F)(F)C(F)(F)C(F)(F)C(F)(F)F
outcome [2]: inactive
outcome [3]: inactive
outcome [4]: inactive
outcome [5]: inactive
outcome [6]: inactive
outcome [9]: inactive
outcome [1]: inactive
outcome (CD69, CD69 (gene 969)): inactive
outcome [7]: inactive
outcome [8]: inactive

OCCC(F)(F)C(F)(F)C(F)(F)C(F)(F)C(F)(F)C(F)(F)C(F)(F)C(F)(F)F
AC50 [2]: 17.8 µM (active)
outcome [2]: inactive
AC50 [3]: 12.4 µM (active)
AC50 [4]: 15.1 µM (active) and 15.7 µM (active)
AC50 [5]: 49.6 µM (active) and 45.9 µM (active)
outcome [6]: inactive
outcome [9]: inactive
AC50 [1]: 17.1 µM (active) and 11.1 µM (active)
AC50 (CD69, CD69 (gene 969)): 30 µM (active) and 7.45 µM (active)
AC50 [7]: 13.5 µM (active) and 9.61 µM (active)
AC50 [8]: 21.2 µM (active) and 30 µM (active)
